This is an account of results in PubChem BioAssay AID686978 (National Center for Advancing Translational Sciences (NCATS), 2013).

Among all 420,000 compounds or so, about 64,000 (15%) were called active. Inconclusive results (about 27%) are left out. The call rests on the fitted dose curve; in most records, active means well fitted inhibition curve with a large enough effect; inconclusive means small, poorly fitted or top-dose-only effect; inactive means flat fitted curve, though single readings scatter. A selection follows. A call without a number means that no potency is given here.
Potency means the concentration at half of the fitted maximal effect.

A short description of this experiment: qHTS for Inhibitors of human tyrosyl-DNA phosphodiesterase 1 (TDP1): qHTS in cells in absence of CPT. Further: nearly all actives have a fitted effect of over 55% in size. As to conditions: DT40 Tdp1-/- hTDP1 cells, no CPT, ATP luminescence, 48 h; activity change, negative = growth inhibition: at 46.2 µM (top of the series). Summed up: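 DT40 Tdp1-/-;hTDP1 cells, no CPT (DMSO vehicle only), 400 cells/well; compounds pin-transferred; ≥48 hr, 37 °C; CellTiter-Glo 30 min RT dark, luminescence read.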
(Quantitative high-throughput screening tests each substance at several concentrations.)
On to `CCOC(=O)C1=C(O)/C(=C/c2ccc(OCC(=O)Nc3ccc(C)cc3)cc2)N=C1C`, for which the Potency result is “inactive”.
Then `COc1ccc(CCNC(=O)COC(=O)Cc2cccc(F)c2)cc1`, with “inactive”; and `Cc1cccnc1NC(=O)Cn1c(=O)oc2ccccc21`, with “inactive”; and `CCCC(=O)N1CCC1(C)C(=O)NS(=O)(=O)c1ccc(Cl)cc1` (stereo not given), with “inactive”.
Then `O=C(NCc1ccc2c(c1)OCO2)c1cc(F)c(F)cc1Cl`, with “inactive”; and `CCCCCc1ccc(-c2ccc(OCC)cc2)nc1`, with “inactive”; and `Clc1ccc2nc(-c3ccccc3)nc(C(Cl)Cl)c2c1`, with 0.366 µM (active).
Then `Nc1ncc(-c2cc3ccccc3oc2=O)s1`, with “inactive”.
In the case of `CC(C)(C)NC(=O)CSc1nnc(NC(=O)CCc2ccccc2)s1`, the Potency result was “inactive”.
Then `CCOc1ccccc1CNC(=O)c1ccc2c(c1)nc1n2CCC(C)C1` (stereo not given), with “inactive”; and `Cc1ccc(S(=O)(=O)N[C@H](CO)C(C)C)cc1`, with “inactive”; and `Cc1ccc(S(=O)(=O)NCCSC(C)(C)C)cc1`, with “inactive”.
Regarding `CC(C)(C)c1nnc(N/N=C/c2ccc(O)cc2)n(N)c1=O`, the Potency entry was “inactive”.
For the molecule `Cc1c(NC(=O)CSc2nnc(-c3cccnc3)n2N)c(=O)n(-c2ccccc2)n1C`, the Potency entry is “inactive”.
Then `Cc1nc2c(OCc3ccc(Cl)cc3Cl)cccn2c1N(C)CC1CC1`, with 16.4 µM (active); and `CCN1C(=O)/C(=C\N2CCOCC2)SC1=S`, with “inactive”.
The value for `CCOc1ccc(-n2c(SCC(=O)NC3CCS(=O)(=O)C3)nnc2-c2cccnc2)cc1` (stereo not given) was “inactive”; that for `COC(=O)c1ccc(N(CC(=O)NC2CCCC2)C(=O)CNC(=O)c2ccco2)cc1` was “inactive”.
Then `Cc1c(C)n(Cc2ccc(Cl)cc2)c2ccc(C(=O)NCCc3ccc(S(N)(=O)=O)cc3)cc12`, with 25.9 µM (active).
Turning to `CC(OC(=O)CN1C(=O)COc2ccccc21)C(=O)NCc1ccc(F)cc1` (stereo not given), the Potency result is “inactive”.
The value for `COC(=O)c1cc2nc(-c3ccccc3)cc(C(F)(F)F)n2n1` was “inactive”; that for `COCCn1c(N)c(N(Cc2ccccc2)C(=O)C2CCCCC2)c(=O)[nH]c1=O` was “inactive”; that for `CCOC(=O)C1CCN(C(=O)Cn2cc(C#N)c3ccccc32)CC1` was “inactive”.
The value for `Cc1cc(C)n(C(=O)CCNC(=O)c2ccccc2Cl)n1` was “inactive”; that for `CC(C)(C)c1ccc(C(=O)N2CCC(c3nc(-c4ccc(S(=O)(=O)N5CCCC5)cc4)no3)CC2)cc1` was 20.6 µM (active).
The value for `CC(=O)Nc1ccc2nc(SCCOc3cc(C)cc(C)c3)sc2c1` was 16.4 µM (active).
On to `COc1cc(Cl)c(C)cc1NC(=O)CSc1nnc(-c2cccnc2)n1Cc1ccco1`, for which the Potency entry was “inactive”.
On to `c1ccc2nc(C3=NCCN3)cnc2c1`, for which the Potency result was “inactive”.
Then `CCOc1cccc(/C=N/NC(=S)NCCN2CCOCC2)c1O`, with 2.91 µM (active).
On to `Cc1cccc2cc(C#N)c(N3CCCC3)nc12`, for which the Potency entry was “inactive”.
In the case of `COC(=O)c1ccc(CN2CCC(CO)(Cc3ccc(OC)cc3)CC2)cc1`, the Potency result was “inactive”.
The value for `CCOc1cc(/C=C2\C(=N)N3N=C(C)SC3=NC2=O)ccc1OCCOc1ccccc1` was “inactive”.
With `CN(CC(=O)Nc1ccc(N2CCOCC2)cc1)CC(=O)Nc1ccccc1[N+](=O)[O-]`, the Potency result is “inactive”.
Then `CCS(=O)(=O)Nc1ccc(C2=NN(C(C)=O)C(c3cccs3)C2)cc1` (stereo not given), with 5.8 µM (active).
In the case of `CCCCc1nc2ccc(F)cc2cc1C`, the Potency result is “inactive”.
Then `CC(=O)Nc1ccccc1Sc1ccc2c3c(cccc13)C(=O)N(c1ccc(C)cc1)C2=O`, with 16.4 µM (active); and `CCc1nnc(NC(=O)CSc2nc3ccccc3c(=O)n2CCCOC)s1`, with “inactive”.
Then `COc1ccc(C2OCC3(CO2)SC(=O)NC3=O)cc1OC` (stereo not given), with “inactive”; and `Nc1ccc2c(c1)C(O)c1ccc(Cl)cc1-2` (stereo not given), with “inactive”.
In the case of `Cn1c(Nc2ccccc2)cc(=O)n(C)c1=O`, the Potency result was “inactive”.
Regarding `O=C1NC(c2ccncc2)Nc2sc3c(c21)CCCC3` (stereo not given), the Potency entry was “inactive”.
Turning to `O=C(CSc1nc2[nH]ncc2c(=O)n1-c1ccccc1)N1CCCc2ccccc21`, the Potency entry is “inactive”.
Then `COC(=O)Cc1csc(/N=C/c2c(O)n(-c3cccc(C(F)(F)F)c3)c(=O)c3ccccc23)n1`, with 16.4 µM (active).
The value for `NC(=O)CSC1=Nc2ccccc2C2=NC(CCC(=O)NCc3ccc(F)cc3)C(=O)N12` (stereo not given) was “inactive”; that for `COC(=O)C1=NNC2(c3ccc(C)cc3)C(=O)N(c3cccc(C)c3C)C(=O)C12` (stereo not given) was “inactive”; that for `Nc1ccc(C(=O)NCc2ccccc2)cc1` was “inactive”.
With `Clc1cccc(N=C2NN=C(c3ccc4c(c3)OCCO4)CS2)c1`, the Potency was 10.3 µM (active).
Turning to `CCOC(=O)c1cc(-c2sc(NC(=O)c3ccccc3)nc2C)n(Cc2ccccc2)n1`, the Potency is 18.4 µM (active).
The value for `COc1cc(N=Cc2c(O)c3ccccc3oc2=O)c(OC)cc1Cl` was “inactive”; that for `CC(C)c1ccc(C2C(C#N)=C(N)Oc3c2oc(CO)cc3=O)cc1` (stereo not given) was “inactive”; that for `COc1ccc(C(=O)OCC(=O)Nc2cc(C)on2)cc1F` was “inactive”.
Then `COc1ccc(-c2c3c(=O)n(C)c(=O)n(C)c3c3c(C)nc4ccccc4n23)cc1`, with 20.6 µM (active); and `CCCCn1c(N)c(N2CCOCC2)c(=O)n(CC(=O)NCCc2ccccc2)c1=O`, with “inactive”.
Consider `CCOc1ccc(N(Cc2ccccc2)C(=O)c2nc(S(C)(=O)=O)ncc2Cl)cc1`, for which the Potency is 0.58 µM (active).
With `Cc1ccc(S(=O)(=O)NCC(C)NS(C)(=O)=O)cc1` (stereo not given), the Potency entry was “inactive”.
Then `O=C(COC(=O)c1ccccc1)Nc1ccccc1Sc1ccccc1`, with “inactive”; and `COc1ccc(Cn2ccc3nc(C)c(C(=O)Nc4ccc(C)c(F)c4)cc3c2=O)cc1`, with “inactive”.
With `COc1ccc(Nc2nc(N)nc(CSC(=S)N3CCC(C)CC3)n2)cc1`, the Potency result is “inactive”.
Then `CCCCOC(=O)Nc1nnc(CC(=O)NCc2ccccc2)s1`, with “inactive”.
The value for `CC1C(=O)NC(=O)C1c1ccccc1` (stereo not given) was “inactive”; that for `COCCNc1nc2nonc2nc1N(C)Cc1ccc(C)cc1` was “inactive”; that for `Cc1cccc(NC(=O)COc2ccccc2C)n1` was “inactive”.
The value for `Cc1ccccc1CSCC(=O)NC(=O)NC(C)(C)C` was “inactive”; that for `CCOc1ccc(CCNC(=O)c2ccc3c(c2)sc2nc(-c4ccc(F)cc4)cn23)cc1OCC` was 5.8 µM (active).
`CCOc1cc2c(Cl)ncnc2c(OCC)c1OCC`: the Potency entry was “inactive”.
Then `CC(=O)Oc1ccc2c(=O)oc(-c3ccc([N+](=O)[O-])cc3)nc2c1`, with “inactive”; and `COCCN(CCOC)c1nc(N)c2c(N)nc3c(c2c1C#N)CC(=O)N3Cc1ccc(Cl)cc1`, with “inactive”.
For the molecule `O=C(O)CN1c2cccc3cccc(c23)S1(=O)=O`, the Potency result was “inactive”.
Then `Cc1nnc(SC(C(=O)Nc2cc(Cl)cc(Cl)c2)c2ccccc2)[nH]c1=O` (stereo not given), with “inactive”.
Then `C/C(=N\NC(N)=S)c1cccnc1`, with “inactive”.
Then `Cc1cc(C)c2nc(N3CCC(C(=O)NCCN4CCOCC4)CC3)sc2c1`, with “inactive”; and `CCC(=C/c1sc2ccc3ccccc3c2[n+]1C)/C=C1\Sc2ccc3ccccc3c2N1C`, with 0.092 µM (active).
`Cc1cc(NC(=O)CSc2nnc(-c3ccco3)n2N)no1`: the Potency result is “inactive”.
Turning to `C=CCOc1ccc(/C=C/C(=O)OC(C)C(=O)Nc2ccc(NC(C)=O)cc2)cc1` (stereo not given), the Potency entry was “inactive”.
The value for `CC1CCC(NC(=O)CNC(=O)c2ccc3ccccc3c2)CC1` (stereo not given) was “inactive”; that for `COc1ccc(Cc2nnc(SCC(=O)Nc3ccc(C)c(Cl)c3)[nH]c2=O)cc1` was “inactive”; that for `CCCOc1ccc(/C=N/NC(=O)C2CC2)c(OCCC)c1` was “inactive”.
For the molecule `CC(C)Oc1ccc(NC(=O)c2cc3ccccc3o2)cc1`, the Potency entry is “inactive”.
As to `Cc1ccc(SCC(=O)NC(=O)NCc2ccco2)c(C)c1`, the Potency entry was “inactive”.
On to `CCC1S/C(=N/N=C/c2ccco2)NC1=O` (stereo not given), for which the Potency result is “inactive”.
The value for `Cc1cnc(CNc2nc(-c3cccnc3)nc3ccccc23)cn1` was “inactive”.
Take `Cc1ccc(NC2=NC(c3ccccc3)n3c(nc(C)cc3=O)N2)cc1` (stereo not given): the Potency entry was “inactive”.
The value for `NC(=O)c1ncc(C(F)(F)F)cc1Oc1ccc(F)cc1` was “inactive”; that for `CS(=O)(=O)c1cccc(-c2ccc3nncn3c2)c1` was “inactive”; that for `Cc1ccnc(Nc2nc3ccccc3s2)n1` was “inactive”.
The value for `O=C1[C@H]2[C@@H](c3ccc(C(F)(F)F)cc3)N[C@]3(CCCN(Cc4ccc(Cl)cc4)C3=O)[C@H]2C(=O)N1Cc1ccccc1` was 20.6 µM (active); that for `CC(OC(=O)CN1C(=O)c2ccccc2C1=O)C(=O)c1ccccc1` (stereo not given) was “inactive”.
Then `COc1ccc(-n2nnnc2-c2nc3ccccc3s2)cc1`, with “inactive”.
As to `CC1(C)C/C(=C(/C#N)C(N)=O)CCO1`, the Potency result is “inactive”.
With `O=C1NC[C@@H](Cc2ccc(O)cc2)N(CCc2cccc(F)c2)C1=O`, the Potency entry was “inactive”.
For the molecule `CCc1cccc(CC)c1NC(=O)COc1ccccc1C(=O)c1cc(C#N)c(=O)n(C2CCCCC2)c1`, the Potency is 16.4 µM (active).
The value for `CCOC(=O)c1cc2ccccc2nc1C` was “inactive”.
In the case of `Nn1c(SCC(=O)NC(=O)NC2CCCC2)nnc1-c1ccccc1F`, the Potency result was “inactive”.
For `Cn1c(S(=O)(=O)O)nc2ccccc21`, the Potency entry is “inactive”.
Then `COC(=O)[C@H](CCSC)NC(=O)Nc1ccc(OC)cc1`, with “inactive”.
Then `CCCN1Cc2cccc(C(=O)NCc3ccccc3)c2C1=O`, with “inactive”.
Take `O=C(NCc1cccnc1)c1ccccc1NC(=O)c1c(F)cccc1F`: the Potency entry is “inactive”.
Then `CCOC(=O)c1ccc(N2C(=O)CC(Sc3nc(O)c(CC)c(=O)[nH]3)C2=O)cc1` (stereo not given), with “inactive”; and `COc1ccc(-c2nnc(SCc3cccnc3)o2)cc1`, with “inactive”.
For `O=C(O)c1c(NC(=O)N2CCCC2)sc2c1CCCC2`, the Potency entry was “inactive”.
Then `C=CC[C@H](CC(=O)NCCO)C(=O)N[C@@H](COC(=O)[C@@H](CC=C)Cc1ccc(F)cc1)Cc1c[nH]c2ccccc12`, with 23.1 µM (active); and `CC[C@@H](C)[C@@H](C(=O)N1CCN(C(=O)OC(C)(C)C)CC1)n1cc(CCC(=O)O)nn1`, with “inactive”; and `Cc1ccccc1CNC(=O)CSc1nnc(C)c2c(C)n(-c3ccccc3)nc12`, with “inactive”.
For the molecule `C=CCn1c(=N)n(CC(O)COc2ccc(OC)cc2)c2ccccc21` (stereo not given), the Potency was 20.6 µM (active).
`CCN(CC)S(=O)(=O)c1ccc2c3c(cccc13)C(=O)S2`: the Potency result was “inactive”.
